Screening data as filed in PubChem BioAssay.
GCN5L2 inh – inhibitors of human GCN5L2 histone acetyltransferase | GCN5L2 HAT assay, ThioGlo1 CoA-SH fluorescence | Q92830 | Potency, µM (titrated, usually from 58.9 µM), for inactives: at the highest dose activity change, negative = inhibition, most hits filed as inhibitors | 0.21% of 390,000 active
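qHTS, 1536-well. 20nM enzyme, pH 7.5 HEPES/EDTA/Tween-20 buffer; 15 min compound preinc., RT. Start: 75uM H3(1-25), 70uM AcCoA, 50uM ThioGlo1. Read Ex340/Em540 at t=0 (autofluorescence flag) and t=20 min.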
TDP1 cell noCPT – qHTS for Inhibitors of human tyrosyl-DNA phosphodiesterase 1 (TDP1): qHTS in cells in absence of CPT; 15% of 420,000 active; Potency, µM (highest dose often 46.2 µM), without a hit: top-dose activity change, negative = growth inhibition, hits mostly inhibitors; DT40 Tdp1-/- hTDP1 cells, no CPT, ATP luminescence, 48 h; AID 686978, 2013; note: nearly all actives have a fitted effect of over 55% in size
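Stably hTDP1-transfected Tdp1-null chicken DT40 cells were treated with library compounds minus camptothecin and grown for at least 48 hr at 37 °C, after which cellular ATP was quantified by luminescence.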
VDR inh – inhibitors of human vitamin D receptor; P11473; VDR-SRC2-3 peptide fluorescence polarization, 2 h; Potency, µM, for the others: max response, negative = inhibition, actives largely listed as inhibitors; 0.93% of 400,000 active; AID 504847
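The screen uses fluorescence polarization to detect compounds that interfere with recruitment of the SRC2-3 coactivator peptide to VDR; plates are read after 2 h at room temperature.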
TDP1 inh – blocks human tyrosyl-DNA phosphodiesterase 1. Potency, µM (titrated, usually from 130 µM), without a hit: at the top dose activity change, negative = inhibition, most hits filed as inhibitors. 0.28% of 350,000 active. recombinant TDP1, AlphaScreen DNA substrate cleavage. AID 485290; note: nearly all actives have a fitted effect of over 40% in size
Target sequence (Q9NUW8 whole entry, looked up): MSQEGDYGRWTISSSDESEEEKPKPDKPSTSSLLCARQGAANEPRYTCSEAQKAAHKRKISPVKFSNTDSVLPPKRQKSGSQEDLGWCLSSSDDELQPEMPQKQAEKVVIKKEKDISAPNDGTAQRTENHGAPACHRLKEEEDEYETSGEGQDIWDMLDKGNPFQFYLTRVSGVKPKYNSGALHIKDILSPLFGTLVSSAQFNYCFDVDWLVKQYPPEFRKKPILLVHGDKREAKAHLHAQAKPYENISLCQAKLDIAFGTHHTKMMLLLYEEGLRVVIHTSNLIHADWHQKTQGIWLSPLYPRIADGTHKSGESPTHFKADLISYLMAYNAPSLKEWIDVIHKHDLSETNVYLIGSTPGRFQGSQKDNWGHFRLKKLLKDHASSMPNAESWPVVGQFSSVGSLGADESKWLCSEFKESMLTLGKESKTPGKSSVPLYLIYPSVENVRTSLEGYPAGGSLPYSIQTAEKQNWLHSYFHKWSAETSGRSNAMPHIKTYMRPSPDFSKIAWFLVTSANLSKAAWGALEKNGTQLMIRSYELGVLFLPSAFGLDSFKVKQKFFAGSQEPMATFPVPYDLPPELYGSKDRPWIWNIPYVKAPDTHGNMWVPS
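AlphaScreen read-out: signal falls as enzyme removes the 3' tyrosine-FITC from a 5'-biotinylated DNA oligo (15 nM, 5 min, RT). Enzyme was E. coli-made recombinant Tdp1 at 1 nM, exposed to compound for 15 min beforehand; beads 10 ug/ml, 10 min.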
DT40 TDP1 CPT – DT40-hTDP1 cell growth loss with CPT. 12% of 420,000 active. chicken DT40 Tdp1-/-;hTDP1 cells + 20 nM CPT, ATP luminescence, 48 h. Potency, µM (doses to about 46.2 µM), for inactives: at the top dose activity change, negative = growth inhibition, usual class: inhibitors; note: nearly all actives have a fitted effect of over 55% in size
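Chicken DT40 Tdp1-/- cells stably complemented with human TDP1 were seeded at 400 cells/well in medium containing 20 nM camptothecin, exposed to pin-transferred compounds, and grown at 37 °C for at least 48 hr. Viability was read as ATP luminescence.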
PLK1 PBD block – inhibitors of human PLK1 polo-box domain binding; P53350; Plk1 PBD binding of FITC phosphopeptide, fluorescence polarization; Potency, µM, without a hit: max response, negative = inhibition, usual class: inhibitors; 2.8% of 360,000 active; AID 720504; note: series mostly up to about 57 µM; nearly all actives have a fitted effect of over 65% in size
* = called active by the depositor; ? = inconclusive; / = no result given; [ ] = dose if it differs, or a comment. Only some compounds are listed: those with a hit (about 18% of all), similar ones and a draw of the others. Calls come from the whole dose curve; as a rule, active = well fitted curve in the direction sought with a large enough effect; inconclusive = small, poorly fitted or top-dose-only effect, or another doubt; inactive = no such curve, though single readings can be large; an effect the other way counts as inactive or inconclusive. % is set by controls: 0 for no effect and ±100 for the full control effect; potency is the fitted concentration of half-maximal effect.

SMILES	GCN5L2 inh	TDP1 cell noCPT	VDR inh	TDP1 inh	DT40 TDP1 CPT	PLK1 PBD block
NC(=S)N=Nc1c(O)n(Cc2ccc(Br)cc2)c2ccccc12	0%	4.6µM*	-13%	1%	5.2µM*	-13%
O=C(Nc1c(C(=O)c2ccccc2)oc2ccccc12)c1cc(=O)c2ccccc2o1	0%	1%	16%	10%	15%	/
CN(C)CCCNc1cc(N2CCN(C3CCCCC3)CC2)c2noc3c2c1C(=O)c1ccccc1-3	-2%	21µM*	-23%	12%	23µM*	/
COc1ccccc1C(=O)NC(=O)COC(=O)c1nc(Cl)ccc1Cl	-1%	-2%	-19%	-4%	-17%	-16%
Cc1ccc(Cl)cc1N1CCN(C(=O)c2cc(S(=O)(=O)N3CCCC3)cn2C)CC1	-7%	23µM*	6%	-5%	16µM*	/
COc1ccc(N2CCN(C(=O)CCS(=O)(=O)c3ccc4c(c3)NC(=O)C(C)S4)CC2)cc1 (centres undefined)	-2%	10µM*	-8%	4%	?	-24%
C#CCNC(=O)C[C@@H]1C[C@@]2(C(=O)OCC)CCCC=C2N(Cc2ccc3c(c2)OCO3)C1=O	/	-27%	/	/	-15%	0%
Cc1ccc(C(=O)CN(CCC(=O)O)C(=O)c2ccncc2)cc1	-4%	9%	-15%	2%	-2%	-5%
Nc1nc(NCCCN2CCOCC2)nc(Nc2ccccc2F)c1[N+](=O)[O-]	-13%	16µM*	12%	5%	-11%	-20%
O=C(NN=Cc1ccc(O)cc1O)c1ccccc1NS(=O)(=O)c1cccs1	-9%	21µM*	3%	-1%	?	-2%
CN1CCN(c2ccc([N+](=O)[O-])cc2NC(=O)c2ccco2)CC1	?	-19%	-4%	2%	-25%	-4%
Cc1ccc2oc3c(c(=O)c2c1)C(c1cccc(Br)c1)N(Cc1ccco1)C3=O (centres undefined)	-4%	21µM*	-4%	2%	?	0%
CN(C)S(=O)(=O)c1ccc(N2CCCC2)c(C(=O)Nc2ccccc2N2CCOCC2)c1	-1%	?	3%	7%	-25%	-6%
Cc1ccc(NC(=O)COc2cccc(-n3cnnn3)c2)cc1[N+](=O)[O-]	0%	?	-4%	/	?	-5%
O=C(c1ccc(Cl)cc1)C1CCCN(Cc2ccc(Oc3ncccn3)cc2)C1 (centres undefined)	-1%	-85%	-21%	5%	?	-23%
O=C(CSc1nnc(-c2ccc(Br)cc2)n1-c1ccccc1)c1ccccc1	0%	4.1µM*	-1%	1%	7.3µM*	/
COc1ccccc1-c1nnc2sc(-c3cc4ccccc4o3)nn12	-9%	1µM*	16%	4%	1.2µM*	-2%
CCN(C(=O)Cn1nnc2sc3c(c2c1=O)CCC(C(C)(C)C)C3)c1cccc(C)c1 (centres undefined)	-7%	21µM*	6%	2%	16µM*	/
NC1=NC[C@H](c2ccccc2)N1CCc1cc(C(F)(F)F)cc(C(F)(F)F)c1	-10%	21µM*	-15%	2%	18µM*	3%
O=C1CC(c2ccccc2)=C(c2ccccc2)C1c1ccccc1 (centres undefined)	/	?	-17%	/	29µM*	-1%
CC(=O)Nc1ccc(NC(=O)c2cccc(S(=O)(=O)N3CCCCCC3)c2)cc1	0%	?	-20%	-2%	?	-4%
COCCCNC(=O)c1c(NC(=O)Cc2coc3cc(C)ccc23)sc2c1CCCC2	1%	16µM*	3%	7%	16µM*	/
CNC(=O)NC(=O)C(OC(=O)Cc1cccc(C(F)(F)F)c1)c1ccccc1 (centres undefined)	-2%	0%	-6%	5%	-24%	-11%
COc1ccc(N2CCN(S(=O)(=O)c3c(C)nc4sc(C)cn4c3=O)CC2)cc1	-5%	-13%	2%	-10%	-9%	/
Cc1ccc(NC(=O)c2cc(S(=O)(=O)NCCC3=CCCCC3)ccc2F)cc1F	-25%	16µM*	-5%	0%	?	-5%
CC(CNC(=O)c1cc(COc2c(F)cccc2F)on1)Oc1cccnc1 (centres undefined)	2%	15µM*	-10%	6%	21µM*	3%
CCOC(=O)CC(S(=O)(=O)c1ccccc1)S(=O)(=O)c1ccccc1	/	0.65µM*	/	/	0.58µM*	27µM*
